How the values were obtained:
Experiment in all cases: PBM binding z-score (relative to random genomic background probes); higher = stronger binding; sequences stand for … in GC…GCGATTGACAGCGTAGAATGAAGG
[1] = tested on: RARb homodimer (NR concentration 270 nM)
Method in brief: (§1)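 On custom Agilent 4×180K arrays, double-stranded probes with 34-nt variable regions carried direct-repeat seeds, single-nucleotide variants, half-site ablations or random human genomic background. Ligand-free nuclear receptor dimers were applied for 1 h, and binding was read with antibodies against each partner (one per run). Binding z-scores come from regression-normalized fluorescence, with the random background probes as reference.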

[2] = tested on: RARg:RXRa (NR concentration 270 nM, RXRa partner concentration 90 nM)
Method in brief: as §1

[3] = tested on: RARg homodimer (NR concentration 270 nM)
Method in brief: as §1

[4] = tested on: RXRa DBDmut IVT, anti-RXR (DBD mutation: RXRa K156A/R161A, NR concentration 90 nM)
Method in brief: as §1

[5] = tested on: RXRa homodimer (NR concentration 180 nM)
Method in brief: as §1

[6] = tested on: THRa:RXRa (NR concentration 90 nM, RXRa partner concentration 90 nM)
Method in brief: as §1

[7] = tested on: THRa homodimer (NR concentration 90 nM)
Method in brief: as §1

[8] = tested on: VDR homodimer (NR concentration 270 nM)
Method in brief: as §1

Sequence	PBM binding z-score [1]	PBM binding z-score [2]	PBM binding z-score [3]	PBM binding z-score [4]	PBM binding z-score [5]	PBM binding z-score [6]	PBM binding z-score [7]	PBM binding z-score [8]
CTCGAAAGTTCGTGCTCAGGTGAGTATACCAAAC	1.55	2.29	1.52	2.83	1.01	2.86	0.851	1.88
CGTCCAAGGTCAGAGAGGACAGTGAATGCCGAGT	4.12	4.57	5.67	2.6	3.68	3.67	2.08	2.85
TCATATAGGTAATATAGGTGAAAGTCGGCATCTA	0.281	0.454	0.522	1.2	0.79	0.364	-0.347	0.0956
TCATATAGGTAAACAGGTGAAAGGCCGTAAGTTA	1.29	0.793	0.375	1.61	1.2	0.682	0.262	0.499
ATATTTAGGTTAGCTGGGGTCATTCAGACTAGGC	3.93	4.05	3.26	2.19	5.09	5.1	4.01	6.12
GCTATTAGTAGAAAGGGCAACCGAATGATTCTCG	1.83	0.904	1.32	0.538	0.634	0.234	-0.401	-0.301
AGAATGAGGTTACCAAAGATCAGGGCAACGCTTG	1.97	2.24	1.97	1.14	2.77	3.16	1.2	0.728
ATCGAAAGGTCGGAGGTGAGTATACCCACCCGAA	2.03	3.26	3	0.388	3.28	1.77	-0.0288	0.152
TCATATAGGTAAACAGGGGAAAGTCCGTAAGTTA	0.507	0.245	0.0765	1.97	0.978	0.404	0.286	0.312
TCTCGGAGGACACGAAGGTCAGTGCTTTCCAGAG	3.9	2.87	3.49	0.969	1.47	2.73	1.06	1.39
CCTAGTTGGTCAGGATGTCACACACCGGATATGA	1.17	0.74	1.1	0.164	0.209	0.0669	0.525	0.443
ATCTCTTGGTAAAAGTTCAGTGAATCCCGAGGAT	2.43	1.43	1.95	0.705	1.02	0.75	0.436	1.86
CCTCGGAGGACAACAGGAGGTCAGAACTGCCAGA	3.33	3.23	3.05	0.497	1.81	2.59	0.726	0.781
CCTAGCAGGCCAATCTGGGTCACACAAGGCTTGA	2.53	1.61	1.82	0.0737	1.63	3.99	0.9	0.17
CGAACTAGGTCAGAACAGGTCAGTGAAGGATGAT	3.88	3.47	4.34	1.03	2.22	4.08	0.526	0.955
TGAATGAGGTTAAAGATTAGGGAACGTGGCGTCG	0.481	1.91	1.29	1.09	2.89	2.37	0.417	0.533
CAAACTAGGTCGCCGGAAGGTCAAAGTCCGCATG	4.43	6.47	4.32	1.22	4.39	3.68	1.44	2.39
CGAACTAGGTCATCAAGGACAGTGAATACATTGA	3.18	3.95	4.85	1.92	2.67	3.87	2.11	1.83
CGTACTAGGTCAGAACAGGACAGTGAAGGATGAT	2.2	2.5	3.38	0.907	0.946	3.33	0.353	0.141
CGAGCGAGGGCATGAGTTGATAGCAAATGCCGAT	0.657	1.14	1.22	2.15	1.19	0.963	-0.509	1.46
GATACAGGGTCAAGGGCAGAGTACGCGTATTGAT	3.91	5.63	5.26	2.38	6.19	3.7	1.49	3.28
TCGGGTAGGTTACCAATGGGGCATTCAGCTTTCT	1.04	1.63	0.754	0.101	0.683	0.482	0.377	0.0681
TAGCCGAGGTCATGCGGGCCAGTATAGTGTCGGC	4.39	6.21	5.83	3.81	6.86	4.36	2.99	4.62
ATCTCTAGGTAGAGTTCAGTGAAAGATCGATAGA	1.89	1.61	1.55	2.18	1.3	0.946	-0.259	3.41
GCTTACGGGTCAAAGGTTAGAGCATGAATAGAAT	3.1	6.33	4.54	2.02	8.91	3.6	-0.338	0.946
TCTGCTAGGTCAGTTGGTAAGCTAACGAGCTGCC	1.95	2.35	3.32	0.399	0.543	1.16	-0.266	-0.694
GGTGCTAGGTCAACTGATGGTCAGCTAAAGCTCG	3.76	5.3	5.75	1.28	2.7	2.99	1.07	0.446
ATACCCAGGTGATCGTGAGGTCGTTGATACTAAC	2	1.49	0.63	0.432	1.39	3.14	2.72	2.52

Source: the supplement of paper PMC6555819
